In the supplement of paper PMC10338343:
± gives the standard deviation. Over roughly 3,700 sequences, “pre-steady-state target cleavage rate” has its median near 0.02; the highest 2% begin near 0.23. The full list was thinned out, with the highest values kept by preference.

System: MILI (PIWIL2) piRISC loaded with Kctd7 piRNA (26 nt)
Experiment: pre-steady-state target cleavage rate (min^-1); MIWI and MILI are mouse PIWI proteins and EfPiwi is from a freshwater sponge; tags in brackets are library labels; higher = faster piRNA-guided slicing of the target
Conditions: guide: Kctd7 piRNA 5'p-UGUUAAUCUCUCAGAGAAGGUGACAG; auxiliary factor: 500 nM mouse GTSF1
Procedure, shortened: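 Sequencing of uncleaved targets, normalised to depth and to weakly complementary targets, was the readout of this Cleave-'n-Seq assay. A transcribed, DNA-blocked target RNA library (0.1 nM) was mixed with 1 nM active affinity-purified piRISC carrying one synthetic guide, with or without 500 nM GTSF1 partner protein, in HEPES–potassium acetate buffer at 33 °C for 0–8 or 0–960 min. Three trials were pooled, k3 was capped at 0.0001 min^-1, and a burst-and-steady-state fit gave the pre-steady-state cleavage rate.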

Row | Sequence | pre-steady-state target cleavage rate
1 | UAGUGACAGUCCUUCUCUGAGAGAUUAACCA | 0.0785 ± 0.0063
2 | UAGUGAGUCACCUUCUCUGACAGUUUAACA | 0.0134 ± 0.0052
3 | UAGUGAGUACCUUCUCUGAGAGAUUAACA | 0.113 ± 0.014
4 | UAGUCUGUCACCUACUCUGAGAGAAUAACA | 0.0882 ± 0.017
5 | UAGUGACUCACCUUCUCUGAGAGCAUUAACA | 0.144 ± 0.016
6 | UAGUGACAGUCCGUCUCUGAGAGAUUAACA | 0.0557 ± 0.0066
7 | UAGUGACAGACCGUCUCUGAGAGAUUAACA | 0.0355 ± 0.0065
8 | UAGUGUGUCACCUUCUGUGUGAGAUUAACA | 0.0302 ± 0.004
9 | UAGUCUGUCACCUUCUGUGAGAGUUUAACA | 0.0702 ± 0.016
10 | UAGUGACACACGAUCUCUGAGAGAUUAACA | 0.0352 ± 0.0045
11 | UAGUCUGUCACCUUCUCUGAGAGAUUAAA | 0.13 ± 0.026
12 | UAGUCUGUCACCUUCUCUGAGAGAUUACACA | 0.153 ± 0.022
13 | UAGUGAGUCACCUUCUCUGAGAGAUAAACA | 0.249 ± 0.052
14 | UAGUGUGUCACCUUUCUGAGAGAUUAACA | 0.0596 ± 0.013
15 | UAGUGUCUCACCUUCUCUGAGAGUUUAACA | 0.286 ± 0.038
16 | UAGUGAGUCACCUUCUCUGAGAGUAUAACA | 0.144 ± 0.057
17 | UAGUGUGUCACCUUCUCUGAGAGAUUAAAA | 0.108 ± 0.022
18 | UAGUGAGUCACCUUCUCUGAGAGUUUAUGA | 0.275 ± 0.092
19 | UAGUCUGUCACCUUCUCUGAGAGAUUCACA | 0.265 ± 0.059
20 | UAGUGACAGACGUACUCUGAGAGAUUAACA | 0.014 ± 0.0034
21 | UAGUCUGUCACCUUCUCUGAGAGAUAAACA | 0.132 ± 0.022
22 | UAGUGUGUCACCUUCGUCUGAGAGAUUAACA | 0.088 ± 0.012
23 | UAGUCUGUCACCUUCUCUGAGAGAGUAACA | 0.245 ± 0.033
24 | UAGUGUGUCACCUUCUGUGAGAGUUUAACA | 0.0964 ± 0.027
25 | UAGUGACAGACCUUGUCUGAGAGAUUAACA | 0.0481 ± 0.0096

Row | Sequence | pre-steady-state target cleavage rate
26 | UAGUCUGUCACCUUCUCUGAGAGAUUAAUA | 0.118 ± 0.02
27 | UAGUCUGUCACCUUCUCUGAGAGAUUGACA | 0.246 ± 0.044
28 | UAGUCUCUCACCUUGUCUGAGAGAUUAACA | 0.0068 ± 0.0039
29 | UAGUCUGUCACCUUCCUGAGAGAUUAACA | 0.0844 ± 0.028
30 | UAGUGUGCUCACCUUCUCUGAGAGAUUAACA | 0.205 ± 0.013
31 | UAGUGUGUGCACCUUCUCUGAGAGAUUAACA | 0.195 ± 0.021
32 | UAGUGAGUCACCUUCUCCGAGAGAUUAACA | 0.394 ± 0.084
33 | UAGUCUGUCACCUUCUCUGAGAGUAAAACA | 0.0676 ± 0.024
34 | UAGUCUGUCUCCUACUCUGAGAGAUUAACA | 0.157 ± 0.0082
35 | UAGUGACUCAGCUUGUCUGAGAGAUUAACA | 0.112 ± 0.0088
36 | UAGUGACUGUCCUUCUCUGAGAGAUUAACA | 0.2 ± 0.016
37 | UAGUGAGUCACCUUCUCUGAGAGUAUUAACA | 0.158 ± 0.019
38 | UAGUGUGUCACCAUCUCUGAGAGAUUAUGA | 0.0243 ± 0.0082
39 | UAGUGAGUCACCUUCUUCUGAGAGAUUAACA | 0.0918 ± 0.028
40 | UAGUGAGUCACCUUCUCUGAGAGUUUAUCA | 0.132 ± 0.049
41 | UAGUCGUGUCACCUUCUCUGAGAGAUUAACA | 0.199 ± 0.01
42 | UAGUGAGUGACCUUGUCUGAGAGAUUAACA | 0.0726 ± 0.014
43 | UAGUCUGUCACCUUGUCUGAGAGAUUAACA | 0.133 ± 0.016
44 | UAGUGACACACCUUCUCUGAGAGAUUCAACA | 0.244 ± 0.061
45 | UAGUGUGUCACCUUCUCUGAGAGAUUGACA | 0.25 ± 0.063
46 | UAGUGUGUCACCUUCUCUGAGAGUAUAACA | 0.181 ± 0.072
47 | UAGUGACAGUCCUUGUGUGAGAGAUUAACA | 0.0291 ± 0.0078
48 | UAGUCUGUCACCUUCUCAGAGAGAAUAACA | 0.0517 ± 0.017
49 | UAGUGAGUCACCUUCUCUGAGAGAUAAAGA | 0.00919 ± 0.0072
